Bioassay records: PubChem, University of Kansas High Throughput Screening Laboratory
Pf apPOL inh – Pf-apPOL DNA polymerase inhibition | Recombinant Pf-apPOL, molecular beacon fluorescence, 1.5 h | inhibition, % at 10 µM | actives 0.25% (n = 210,000)
mHTT CaM bind – disrupts binding of mutant huntingtin to calmodulin | AlphaScreen His-mHTT/GST-CaM binding, luminescence | P42858 | AID 1671202 | actives 3.6% (n = 190,000) | inhibition, % at 15 µM
Numbers stand for hits; i = inactive; nt = no result given; + = active, no number; ! = repeats disagree. Hits are enriched below; roughly 3.6% of the tested compounds scored in any of these assays. No stated cut-off is given here; in the data, active means inhibition above about 50%; inactive means the rest.

SMILES | Pf apPOL inh | mHTT CaM bind
CN(C)c1cccc(C(=O)N2CCC(n3cnc4ccc(F)cc43)CC2)c1 | i | 51
O=C(NCc1ccccc1Cl)C1CCN(C(=O)Nc2cccs2)CC1 | i | 58
O=C(CSc1cccc2cccnc12)NCc1ccccc1 | i | i
COc1ccc(C(=O)N2CCC(Nc3cccnc3)C2)c(OC)c1 (centres undefined) | i | i
CC1(C(=O)Nc2ccccc2)Oc2cccnc2NC1=O (centres undefined) | i | i
O=C(O)CCCNc1cc(N2CCOCC2)c2noc3c2c1C(=O)c1ccccc1-3 | i | 52.0
COc1cc(/C=C2/NC(=O)N(Cc3ccc(Cl)cc3)C2=O)cc(Br)c1O | i | i
Cc1nnc(SCC(=O)NC2CC3CCC2(C)C3(C)C)n1N (centres undefined) | nt | i
O=C1OCCN1C(=O)[C@H]1[C@H](c2ccc([N+](=O)[O-])cc2)C(c2cccc(Cl)c2)=NN1c1ccccc1 | i | 55.2
CCC(Sc1nc2ccc(Br)cc2[nH]1)C(=O)O (centres undefined) | i | i
O=C(NCc1ccccc1)c1cc2nc(-c3ccc([N+](=O)[O-])cc3)cc(C(F)(F)F)n2n1 | i | i
Nc1nc2ccccc2n1Cc1ccc(Br)cc1 | i | i
COc1ccc(S(=O)(=O)Nc2cccc(NS(=O)(=O)c3ccc(OC)cc3)c2)cc1 | i | i
CC(C)CN1CC(C)C(O)(c2ccccc2)CC1C (centres undefined) | i | i
COc1ccc(C2CC(C(F)(F)F)n3nc(C(=O)NCc4ccccc4)c(Cl)c3N2)cc1 (centres undefined) | i | i
CCCCNc1ncnc2c1c(-c1ccccc1)cn2-c1ccccc1 | i | i
O=C(c1cc(F)ccc1Cl)N1CCc2c(nc3cc(-c4ccccc4)[nH]n3c2=O)C1 | i | 71
Cc1cc(C)n(-c2c(C)cccc2C)n1 | i | i
O=C(c1cc(-c2ccc(F)cc2)n[nH]1)N1CCN(c2ccc(-c3ccccn3)nn2)CC1 | i | 100
O=C(CSc1ccc(F)cc1)Nc1nnc(C2CC(=O)N(c3ccccc3)C2)o1 (centres undefined) | i | i
O=C1OC(c2cccc([N+](=O)[O-])c2)=N/C1=C\C=C\c1ccccc1 | i | i
Cc1cc(C(=O)N(CCN(C)C)c2nc3c(Cl)cccc3s2)no1 | i | i
CCC(=O)Nc1ccc2c(c1)CC(C(=O)NCCCc1ccccc1)CO2 (centres undefined) | i | i
Cc1ccc(C)c(NC(=O)CN2CCC3(CC2)N=C(c2ccc(F)cc2)C(=O)N3)c1 | i | 51
COc1ccc(C2CC(=O)Oc3cc(OC)ccc32)cc1 (centres undefined) | i | i
SMILES | Pf apPOL inh | mHTT CaM bind
CCn1cc2c3c(cccc31)CN(C(=O)c1ccccc1F)CC2 | i | 56
COc1ccc(CN(CCC2(Cc3ccccc3)CCOC(C)(C)C2)C(C)=O)cc1 (centres undefined) | i | i
O=C(Nc1ccc(Cl)c(Cl)c1)c1ccc(F)c(S(=O)(=O)NC2CCCC2)c1 | i | 65
CCc1nc(-c2ccccc2O)n(-c2ccccc2)n1 | i | i
CC(NC(=O)C(=O)NCC1CCCO1)c1ccccc1 (centres undefined) | i | i
COc1ccccc1NC(=O)N1CC(C)Oc2ccc(C)cc21 (centres undefined) | i | i
Cc1ccc(C(=O)N2CCC(CCNS(=O)(=O)c3cccc4nsnc34)CC2)cc1 | i | 51
O=C(N/N=C/c1ccc[nH]1)c1ccc(C(=O)N/N=C/c2ccc[nH]2)o1 | nt | i
CCn1ccc(C(=O)N2CCCC2c2nc(-c3cccc(Cl)c3)no2)n1 (centres undefined) | i | i
O=C(CSc1nc2ccccc2[nH]1)c1ccc2c(c1)OCO2 | i | i
O=C(Nc1ccc([N+](=O)[O-])cc1)C1C(c2ccccc2)C1(Cl)Cl (centres undefined) | i | 94
COc1ccc(NC(=O)N2CCc3c(c4ccccc4n3C)C2)cc1 | i | 51
c1ccc(-c2ccc3ccccc3n2)nc1 | nt | i
Cc1ccsc1C=C1C(=O)c2ccccc2C1=O | i | 50.0
CCN(CC)C(=O)CC[C@H]1CC[C@]2(CCCN(Cc3ccc(Br)cc3)C2)O1 | i | i
Cn1nc(-c2nc(C3CC3)no2)c2c1CCN(C(=O)c1ccc(C(C)(C)C)cc1)C2 | i | i
O=C(NCc1cccs1)c1ccc(S(=O)(=O)NCc2ccc3c(c2)OCO3)o1 | i | i
Cc1cc2nn(-c3ccc(Cl)cc3)nc2cc1NC(=O)c1cncc(Br)c1 | i | i
Cc1ccc(C)c(Cc2c(C)nc(C)nc2N2CCN(C(=O)C3CCOC3)CC2)c1 (centres undefined) | i | i
CCOc1ccc2c(c1)OC(=Cc1ccc(OC(C)C(=O)OC)c(OC)c1)C2=O (centres undefined) | i | i
CSc1ccccc1C(=O)N1CCC(n2cnc3cc(C(F)(F)F)ccc32)CC1 | i | 81.9
C[C@H]1[C@@H]2C[C@H]([C@H]3CCCCN31)[C@H](OC(=O)Nc1ccc(C(F)(F)F)cc1)C2 | i | 76
CC(=O)Nc1nc(-c2ccccc2)c(-c2ccccc2)o1 | i | i
COc1ccc(C2CC(C(F)(F)F)n3nc(C(=O)Nc4cccnc4)cc3N2)cc1 (centres undefined) | 54.7 | i
CC(=O)N(Cc1ccco1)c1nc2c(Cl)cccc2s1 | i | i
O=C(NCCc1ccccc1)N1CCCC1c1nc(-c2cccc(Cl)c2)no1 (centres undefined) | i | 61
CCc1ccc(S(=O)(=O)N=C2C=C(Nc3cccc(C(=O)O)c3)C(=O)c3ccccc32)cc1 | i | 80.0
Cc1sc(Nc2ccccc2N2CCOCC2)nc1-c1ccc(-c2ccccc2F)cc1 | i | nt
CC1(C)CN=C(N2CCN(CC(O)COc3ccc(OCC(O)CN4CCN(C5=NCC(C)(C)S5)CC4)cc3)CC2)S1 (centres undefined) | nt | i
CC(=O)NCCc1csc(C2CCN(C(=O)c3ccc(C(C)(C)C)cc3)CC2)n1 | i | i
